Screens as filed in PubChem.
NFkB SMM: binds human NF-kappa-B p105 on microarray; P19838; Small molecule microarray, anti-His fluorescence binding; calls only; 1.3% of 17,000 active; AID 624139;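 active = spot fluorescence over background significantly raised, with a chance value under 7% in all four replicate spots of the compound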;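 also: probe protein is his-tagged human p50 processed subunit at 1 µg/ml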
Myc binder: binds human c-Myc on microarray; P01106; small molecule microarray, His-c-Myc binding, anti-His fluorescence; calls only; 1.5% of 17,000 active; AID 624141;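 active = spot fluorescence over background with P-value below 7% in all four replicate spots, showing protein binding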
Target sequence (P01106 whole entry, looked up): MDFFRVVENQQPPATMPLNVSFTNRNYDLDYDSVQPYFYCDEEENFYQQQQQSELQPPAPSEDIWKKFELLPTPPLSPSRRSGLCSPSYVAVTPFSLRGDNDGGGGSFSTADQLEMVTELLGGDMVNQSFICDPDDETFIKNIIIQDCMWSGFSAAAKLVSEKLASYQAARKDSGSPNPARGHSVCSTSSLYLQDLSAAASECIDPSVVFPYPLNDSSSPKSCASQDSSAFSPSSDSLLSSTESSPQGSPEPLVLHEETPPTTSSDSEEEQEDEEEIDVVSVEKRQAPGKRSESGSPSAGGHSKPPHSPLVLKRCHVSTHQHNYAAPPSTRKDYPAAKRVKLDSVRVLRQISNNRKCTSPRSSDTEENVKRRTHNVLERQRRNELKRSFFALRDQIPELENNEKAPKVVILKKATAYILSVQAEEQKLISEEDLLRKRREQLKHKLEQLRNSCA
STAT3 binder: binders of human STAT3; Small molecule microarray, His-STAT3 binding, anti-His fluorescence; P40763; calls only; AID 624138; 0.2% of 17,000 active;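 active = compounds whose four printed spots each show fluorescence over background unusually high for their array block, chance value under 7%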
p53 mut binder: binders of human mutant p53; small molecule microarray binding, anti-GST fluorescence; calls only; 0.4% of 17,000 active;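 active = compounds whose four printed spots each glow above background more than chance allows, each with a p-value under 7%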
p53 PUMA act: restores mutant p53 pathway signaling in SW480 cells; SW480 PUMA-promoter luciferase, p53 mutant reactivation; activation, % at 9.98 µM; 1.5% of 28,000 active; AID 624151; in the data active = activation above about 52%
Each line names hits and unclear results; the compound was inactive in the other large screens. This is a sample that favours compounds with a hit; in the whole collection about 2.6% have one here.

CN(CC(=O)Nc1ccc(Oc2ccccc2)cc1)S(=O)(=O)c1ccc(F)cc1	none (no result: NFkB SMM, Myc binder, STAT3 binder, p53 mut binder)
C[C@H]1CCCCO[C@@H](CN(C)Cc2ccccc2)[C@@H](C)CN([C@@H](C)CO)C(=O)c2cc(NC(=O)Nc3ccc4c(c3)OCO4)ccc2O1	none
C[C@@]12C[C@]3(O)O[C@H](O1)[C@]1(COC(=O)c4ccccc4)[C@H]3C[C@@]12O[C@@H]1O[C@H](CO)[C@@H](O)[C@H](O)[C@H]1O	none
COc1ccc(NC(=O)c2ccc(OC(C)C(=O)O)cc2)cc1Cl (stereo not drawn)	NFkB SMM active
COc1cc(O)c2c(=O)c(O[C@@H]3O[C@H](CO[C@@H]4O[C@@H](C)[C@H](O)[C@@H](O)[C@H]4O)[C@@H](O)[C@H](O)[C@H]3O)c(-c3ccc(O)c(O)c3)oc2c1	none
O=C(CSc1nnc(-c2ccc(Br)cc2)o1)Nc1ccccc1Cl	p53 PUMA act 75 (no result: NFkB SMM, Myc binder, STAT3 binder, p53 mut binder)
CC(=O)c1cccc(NC(=O)CCN2C(=O)c3ccccc3S2(=O)=O)c1	none (no result: NFkB SMM, Myc binder, STAT3 binder, p53 mut binder)
CN(CC(=O)Nc1ccc(C(N)=O)cc1)S(=O)(=O)c1ccc(F)cc1	none (no result: NFkB SMM, Myc binder, STAT3 binder, p53 mut binder)
Cc1ccccc1OCC(=O)Nc1cccc(C(=O)O)c1	none (no result: NFkB SMM, Myc binder, STAT3 binder, p53 mut binder)
[N-]=[N+]=NCc1ccccc1C[C@@]1(C(=O)N2CCOCC2)N=C(c2ccc(OCCCO)cc2)O[C@@H]1c1ccccc1	none (no result: p53 PUMA act)
CC(C)(O[C@@H]1O[C@H](CO)[C@@H](O)[C@H](O)[C@H]1O)[C@@H](O)COc1c2ccoc2cc2oc(=O)ccc12	none
CSc1cccc(NC(=O)CSc2nnc(-c3cccc(C)c3)o2)c1	p53 PUMA act 103 (no result: NFkB SMM, Myc binder, STAT3 binder, p53 mut binder)
CCOC(=O)C1=C(Cn2ccc(C(F)(F)F)n2)NC(=O)NC1c1cc(C)ccc1C (stereo not drawn)	none (no result: NFkB SMM, Myc binder, STAT3 binder, p53 mut binder)
CCC(=O)Nc1ccc(Cl)c(NC(=O)COc2ccccc2C)c1	p53 PUMA act 107 (no result: NFkB SMM, Myc binder, STAT3 binder, p53 mut binder)
COc1cc(C[C@H]2C(=O)OC[C@@H]2Cc2ccc(O[C@@H]3O[C@H](CO)[C@@H](O)[C@H](O)[C@H]3O)c(OC)c2)ccc1O	none
Cc1sc(NC(=S)NC(=O)c2ccco2)c(C(N)=O)c1C	p53 PUMA act 59.1 (no result: NFkB SMM, Myc binder, STAT3 binder, p53 mut binder)
O=C(COc1ccc(Br)cc1Cl)Nc1ccccc1CO	p53 PUMA act 75.5 (no result: NFkB SMM, Myc binder, STAT3 binder, p53 mut binder)
Cc1cc2nc(SCc3ccccc3C#N)[nH]c2cc1C	p53 PUMA act 67.7 (no result: NFkB SMM, Myc binder, STAT3 binder, p53 mut binder)
CN(CCCc1nc2ccccc2[nH]1)S(=O)(=O)c1ccc(Cl)cc1	none (no result: NFkB SMM, Myc binder, STAT3 binder, p53 mut binder)
COc1ccc(NC(=O)c2ccc(OC(C)C(=O)Nc3ccccc3C(F)(F)F)cc2)cc1Cl (stereo not drawn)	none (no result: NFkB SMM, Myc binder, STAT3 binder, p53 mut binder)
Cc1noc(C)c1NC(=O)Nc1ccc2c(c1)C(=O)N([C@H](C)CO)C[C@@H](C)[C@H](CN(C)C(=O)C1CCCCC1)OCCCC[C@@H](C)O2	none
C[C@@H]1CN([C@@H](C)CO)C(=O)c2cc(NC(=O)Nc3ccccc3)ccc2O[C@@H](C)CCCCO[C@@H]1CN(C)C(=O)C1CCCCC1	none
COc1ccc(C(=O)Nc2ccccc2C(=O)NC(C(=O)O)C(C)C)cc1 (stereo not drawn)	Myc binder active
Cc1cccc(OCC(=O)Nc2cccc(-c3nc4ccccc4s3)c2)c1C	p53 PUMA act 95 (no result: NFkB SMM, Myc binder, STAT3 binder, p53 mut binder)
O=c1[nH]c(=O)n(Cc2c(Cl)cccc2Cl)cc1F	none (no result: NFkB SMM, Myc binder, STAT3 binder, p53 mut binder)
O=C(COc1ccccc1)Nc1cccc(-c2nc3c(ccc4ccccc43)o2)c1	none
[N-]=[N+]=NCc1ccccc1C[C@@]1(C(=O)N2CCCCC2)N=C(c2ccc(OCCCO)cc2)O[C@@H]1c1ccccc1	STAT3 binder active (no result: p53 PUMA act)
C[C@@H]1CCCCO[C@H](CN(C)C(=O)Nc2ccccc2)[C@H](C)CN([C@@H](C)CO)C(=O)c2cc(NC(=O)Nc3ccccc3)ccc2O1	none
O=C(NCc1ccccn1)Nc1ccc(F)cc1F	none
O=C(CCSc1nc2ccccc2o1)Nc1ccc(F)cc1	none
O=C(CNC(=O)c1cn(-c2ccccc2)nc1-c1ccccc1)c1ccccc1	p53 PUMA act 121
CNC[C@@H]1Oc2ccc(NC(=O)C3CC3)cc2C(=O)N([C@H](C)CO)C[C@H]1C	NFkB SMM active, Myc binder active
COc1cc(S(=O)(=O)NCc2cccnc2)ccc1Br	none (no result: NFkB SMM, Myc binder, STAT3 binder, p53 mut binder)
COc1ccc(Cl)cc1NC(=O)COc1ccccc1[N+](=O)[O-]	none
Cc1ccccc1OCC(=O)Nc1cccc(NC(=O)C(C)C)c1	p53 PUMA act 62 (no result: NFkB SMM, Myc binder, STAT3 binder, p53 mut binder)
N#Cc1ccccc1OCCCCSc1ncccn1	p53 PUMA act 101.8 (no result: NFkB SMM, Myc binder, STAT3 binder, p53 mut binder)
COc1cc(-c2nc3sc4c(c3c(=O)[nH]2)CCCC4)cc(Br)c1OCC(=O)O	NFkB SMM active, Myc binder active
Cc1noc(C)c1NC(=O)Nc1ccc2c(c1)C(=O)N([C@@H](C)CO)C[C@H](C)[C@@H](CN(C)C(=O)C1CCCCC1)OCCCC[C@H](C)O2	Myc binder active
CCOC(=O)c1cnc2c(C)c(C)ccc2c1NCCN(C)C	p53 mut binder active
CC(=O)OC(C)(C)[C@@H]1Cc2cc3ccc(=O)oc3cc2O1	none
COc1ccc(-c2noc(CC(=O)O)c2-c2ccc(OC)cc2)cc1	Myc binder active
Oc1ccccc1CNc1ccc2c(c1)ncn2C1CCCCC1	Myc binder active
O=C(O)CCNC(=O)c1cncc(Br)c1	Myc binder active
C[C@@H]1CN([C@@H](C)CO)C(=O)c2cc(NC(=O)C3CCCCC3)ccc2O[C@@H](C)CCCCO[C@@H]1CN(C)C(=O)C1CCCCC1	NFkB SMM active, Myc binder active (no result: p53 PUMA act)
CCCc1ccc(-c2cc(C(=O)NCc3cnn(C)c3)c3ccccc3n2)cc1	p53 PUMA act 105.6 (no result: NFkB SMM, Myc binder, STAT3 binder, p53 mut binder)
O=[N+]([O-])c1ccc2nc(CSc3nc4ccccc4[nH]3)[nH]c2c1	none
C[C@H](CO)N1C[C@H](C)[C@@H](CN(C)C(=O)Nc2ccccc2)OCCCC[C@H](C)Oc2ccc(NC(=O)Nc3ccccc3)cc2C1=O	NFkB SMM active, Myc binder active
CC(C)NCc1ccccc1OCC(N)=O	none
O=C1c2ccccc2C(=O)N1OS(=O)(=O)c1cccc2cccnc12	none
C[C@H]1CCCCO[C@@H](CN(C)C(=O)C2CCCCC2)[C@@H](C)CN([C@@H](C)CO)C(=O)c2cc(NC(=O)Nc3ccccc3)ccc2O1	NFkB SMM active, Myc binder active
O=C(COc1ccccc1Cl)NCc1ccco1	none (no result: NFkB SMM, Myc binder, STAT3 binder, p53 mut binder)
CCOC(=O)c1sc2ncn(CC(=O)Nc3ccc(OC)cc3)c(=O)c2c1C	none (no result: NFkB SMM, Myc binder, STAT3 binder, p53 mut binder)
C[C@@H]1CCCCO[C@H](CN(C)C(=O)C2CCCCC2)[C@@H](C)CN([C@@H](C)CO)C(=O)c2cc(NC(=O)c3ccncc3)ccc2O1	NFkB SMM active
Cc1ccnc(NC(c2cccc(Cl)c2)c2ccc3ccc(C)nc3c2O)c1 (stereo not drawn)	none (no result: NFkB SMM, Myc binder, STAT3 binder, p53 mut binder)
COc1ccc(C#Cc2ccc3c(c2)[C@]2(C(=O)N3)[C@H](C(=O)Nc3nc4ccccc4s3)[C@H]3C(=O)O[C@H](c4ccccc4)[C@H](c4ccccc4)N3[C@@H]2c2ccc(OCCO)cc2)cc1	none (no result: p53 PUMA act)
C[C@@H]1CCCCO[C@@H](CN(C)C(=O)Nc2ccccc2)[C@H](C)CN([C@@H](C)CO)C(=O)c2cc(NC(=O)C3CCCCC3)ccc2O1	NFkB SMM active, Myc binder active, p53 mut binder active
Cc1ccc(OCC(=O)Nc2ccc3oc(-c4ccc(F)cc4Cl)nc3c2)cc1	none (no result: NFkB SMM, Myc binder, STAT3 binder, p53 mut binder)
CC(C)(C)c1ccc(OCC(=O)Nc2cccnc2)c(Br)c1	p53 PUMA act 69.5 (no result: NFkB SMM, Myc binder, STAT3 binder, p53 mut binder)
COc1ccc(OC)c(S(=O)(=O)ON2C(=O)c3ccccc3C2=O)c1	Myc binder active
